Values joined by “and” are separate entries in the source; they are usually repeats but may differ in a detail not shown here. Identical values can stand only once. Some compounds were tested as several samples or in several runs, with calls that do not always agree. Active and inactive are the calls of the source. Unless noted, the rule behind the calls is not given here.
Legend:
[1] = circadian clock period modulators, cell-based, LOPAC library, luminescence reporter (AID 2774); details: circadian reporter cells, at 7 µM, actives lie on both sides;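 note: values are relative to mean of DMSO wells on each plate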
[2] = hESC survival regulators, cell-based (AID 493140); details: human embryonic stem cell survival screen; stronger effect = higher value;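 note: cells exposed to compounds for four days before counting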
[3] = system: Hepatitis C virus NS3 helicase; test: HCV NS3 helicase inhibitors, primary screen, biochemical, fluorescence polarization, LOPAC1280 library (AID 687035; in the data active = inhibition above about 37%); details: Purified HCV NS3 helicase, Cy5-dT15 ssDNA binding fluorescence polarization; stronger effect = higher value; concentration not given here
[4] = Cy5 fluorescence quenching or enhancement artefacts, artefact control for HCV NS3 helicase inhibitor project, biochemical, LOPAC1280 (AID 687037); details: Cy5-DNA-NS3h complex fluorescence interference counterscreen
[5] = system: Aerobactin synthetase IucA (Klebsiella pneumoniae); test: IucA aerobactin synthetase inhibitors, biochemical, Tocris library, absorbance (AID 1345561); details: purified IucA enzyme assay, absorbance (OD) read-out; stronger effect = lower value;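 tested at 8 µM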;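 note: 100% = enzyme without compound and 0% = no enzyme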
[6] = sensitizers of A549 cells to miR-34 induction, primary screen, imaging, A549 dox-inducible miR-34, nuclei and caspase counts (AID 1347080;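 active = compounds whose cell count with miR-34 switched on is under 0.7 times the count with it off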); details: A549 miR-34 inducible, Hoechst nuclei count, 48 h
[7] = inhibitors of Cryptococcus chitosan production, flow cytometry, Cibacron Brilliant Red staining (AID 1347148); details: Cryptococcus neoformans chitosan, stronger effect = lower value; at 10 µM unless noted;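 note: compound exposure lasted three days at 37 degrees C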
[8] = phospholipid biosynthesis inhibitors in animal cells, primary screen, cell-based, LOPAC library, screen 4 (AID 1347384); details: phospholipid biosynthesis inhibition screen, at 10 µM
[9] = viability rescue of complex I mutant cybrids, primary screen, cell-based, galactose medium, ATP luminescence (AID 1645843;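 active = z-score of at least 1.8 in each of two replicates, scored against plate mean and spread of sample wells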;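 note: positive z means more ATP and so rescue of galactose-driven cybrid death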); details: complex I mutant cybrid cells, 72 h, stronger effect = higher value
[10] = liver-stage malaria parasite growth inhibition, primary screen, cell-based, HepG2, luciferase luminescence, HepG2 viability (AID 624349; in the data active = parasite load remaining mostly below about 12%, no sharp cut-off; inactive = mostly above about 10%;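 note: 100% = mean of DMSO negative control wells on the same plate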); details: P. berghei liver stage in HepG2, luciferase luminescence, concentration not given here; parasite load remaining: stronger effect = lower value; viability: measured here: HepG2 viability without parasites
[11] = stronger effect = lower value, cell number ratio, induced over uninduced
[12] = measured here: relative caspase fold change +Dox/-Dox
[13] = measured here: total cells with miR-34 induction, stronger effect = lower value
[14] = measured here: total cells without miR-34 induction

| SMILES | period change [1] | survival [2] | inhibition [3] | fluorescence ratio (interference) [4] | remaining activity [5] | fold change [6, 11] | fold change [6, 12] | cell count [6, 13] | cell count [6, 14] | fold fluorescence [7] | outcome [8] | z-score [9] | parasite load remaining [10] | viability [10] [%] |
| --- | --- | --- | --- | --- | --- | --- | --- | --- | --- | --- | --- | --- | --- | --- |
| CN(C)c1ccc(/C=C2\C(=O)Nc3ccccc32)cc1 | -0.18 h (inactive) | 85.4 (inactive) | -2% (inactive) | 0.9 (inactive) | 109% (inactive) | 1.15 (inactive) and 1.05 (inactive) and 0.834 (inactive) | 1.24 and 1.39 and 0.903 | 7000 and 1360 and 6590 | 6070 and 1300 and 7900 | 5.59 [at 189.2 µM] (inactive) | inactive | 3.25 (active) and 0.195 (inactive) | – | – |
| CC(C)(C)NCC(O)COc1cccc2[nH]c(=O)[nH]c12 (centres undefined) | -0.075 h (inactive) | – | -3% (inactive) | 1 (inactive) | 89.1% (inactive) | 0.952 (inactive) and 0.913 (inactive) | 1.58 and 1.07 | 9940 and 8700 | 10400 and 9520 | – | inactive | 0.24 (inactive) and 0.505 (inactive) | – | – |
| CCCCCCCC/C=C\CCCCCCCC(=O)NCCc1ccc(O)c(O)c1 | 0.16 h (inactive) | 98 (inactive) | -3% (inactive) | 1 (inactive) | 113% (inactive) | 0.822 (inactive) and 1.01 (inactive) and 1 (inactive) | 1.55 and 1.58 and 0.782 | 4510 and 5800 and 5520 | 5490 and 5740 and 5510 | – | inactive | -1.38 (inactive) and -0.82 (inactive) | – | – |
| CC(N)=NCc1cccc(CN)c1 | -0.015 h (inactive) | – | – | – | 107% (inactive) | 1.05 (inactive) and 0.837 (inactive) | 1.01 and 0.692 | 6210 and 7850 | 5900 and 9380 | 3.53 [at 282.1 µM] (inactive) | – | 0 (inactive) | – | – |
| COC1(C2=NCCN2)COc2ccccc2O1 (centres undefined) | 0.04 h (inactive) | – | -3% (inactive) | 0.9 (inactive) | 126% (inactive) | 0.986 (inactive) and 0.983 (inactive) | 1.8 and 0.411 | 10100 | 10300 and 10200 | – | inactive | -0.135 (inactive) and -0.24 (inactive) | – | – |
| CCCCCCCCCCCCCCCC(=O)OC(CC(=O)O)C[N+](C)(C)C (centres undefined) | 0.01 h (inactive) | 103 (inactive) | -4% (inactive) | 1 (inactive) | 122% (inactive) | 1.09 (inactive) and 1.01 (inactive) | 0.674 and 0.826 | 6530 and 7890 | 5960 and 7780 | – | inactive | -1.29 (inactive) and -1.24 (inactive) | – | – |
| O=C1Cc2c([nH]c3ccc(Br)cc23)-c2ccccc2N1 | -0.835 h (active) | – | 1% (inactive) | 1 (inactive) | 115% (inactive) | 1.11 (inactive) and 0.922 (inactive) and 1.05 (inactive) | 0.981 and 0.403 and 0.535 | 4020 and 4080 and 1060 | 3640 and 4430 and 1010 | – | inactive | -0.785 (inactive) and -0.43 (inactive) | 33% (inactive) | 64.2 |

From PubChem BioAssay
